Screening results: PubChem BioAssay, National Center for Advancing Translational Sciences (NCATS)
MARV entry inh: inhibitors of Marburg virus binding or cell entry. Marburg virus pseudotyped entry inhibition, cell reporter. Potency, µM (titrated, usually from 37.8 µM), inactives show at the top dose activity change, negative = inhibition, most hits filed as inhibitors. actives 1.8% (n = 300,000). AID 540276; calls by dose curve; tested in HEK293 cells; further: potency means the concentration at half of the fitted maximal effect; on the % scale 0 is the no-effect control and ±100 the full control effect
HCMV inh: blocks human cytomegalovirus replication; activity change, negative = inhibition, % at 57.5 µM; HFF cells, HCMV-luciferase reporter, 72 h; hits give low values; AID 1259415; actives 4.5% (n = 410,000); in the data active means activity change below about -60%; inconclusive means no clear call, values can overlap the other calls; inactive means above about -39%; further: on the % scale 0 is the no-effect control and ±100 the full control effect
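Steps: HFFs plated, 16 h 37C; compounds added; HCMV-luciferase added to MOI 1 PFU/cell; 72 h 37C; OneGlo reagent, 5 min room temperature; luminescence read, normalized to controls.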
HCV inh: HCV inhibition | Huh7.5.1 HCVcc-Cre infection, luciferase reporter, 44 h | Potency, µM (highest dose often 41.8 µM), for inactives: at the top dose activity change, negative = inhibition, actives largely listed as inhibitors | actives 3.4% (n = 340,000); active means well fitted inhibition curve with a large enough effect; inconclusive means small, poorly fitted or top-dose-only effect, or another doubt; inactive means no such curve, though single readings can be large or run the other way; further: potency means the concentration at half of the fitted maximal effect; on the % scale 0 is the no-effect control and ±100 the full control effect
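Seed cells (1,000/well) for 4 h; treat with compound and infect with HCVcc-Cre, moi about 0.5. Incubate 44 h, then detect luciferase activity.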
FMDV antiviral: blocks foot and mouth disease virus; FMDV antiviral cell-based qHTS; Potency, µM (series often up to 57.9 µM), without a hit: at the top dose activity change, negative = inhibition, actives largely listed as inhibitors; actives 1.2% (n = 410,000); calls by dose curve; tested in HEK293T cells; further: read-out not given here; potency means the concentration at half of the fitted maximal effect; on the % scale 0 is the no-effect control and ±100 the full control effect; nearly all actives have a fitted effect of over 45% in size
SARS PLpro yeast: inhibitors of SARS-CoV papain-like protease in yeast | S. cerevisiae expressing SARS-CoV PLpro, growth rescue | Potency, µM (titrated, usually from 32.9 µM), for inactives: top-dose activity, positive = growth rescue, hits mostly activators | actives 0.19% (n = 330,000) | AID 485353; calls by dose curve; further: potency means the concentration at half of the fitted maximal effect; 0% is about no effect; nearly all actives have a fitted effect of over 55% in size
LASV entry inh: inhibitors of Lassa virus binding or cell entry; Lassa virus pseudotype entry inhibition, cell reporter; Potency, µM (titrated, usually from 37.9 µM), without a hit: at the top dose activity change, negative = inhibition, hits mostly inhibitors; actives 1.2% (n = 300,000); AID 540256; calls by dose curve; tested in HEK293 cells; further: potency means the concentration at half of the fitted maximal effect; on the % scale 0 is the no-effect control and ±100 the full control effect; nearly all actives have a fitted effect of over 50% in size
Active calls of the source: *; ? = inconclusive; . = no result shown; [ ] = dose if it differs, or a comment. A selection: hits, their analogues and other compounds. The true share with any hit is near 8%.

SMILES	MARV entry inh	HCMV inh	HCV inh	FMDV antiviral	SARS PLpro yeast	LASV entry inh
CNC(=S)Nc1cccc([N+](=O)[O-])c1	-2.3%[46.1 µM]	-3.2	5.6%	-7.9%	0.5%	5.6%
Nc1ncnc2occ(-c3ccc(NC(=O)Nc4cc(C(F)(F)F)ccc4F)cc3)c12	.	.	.	.	.	15.8µM*
CCc1ccc2nc(SCC(=O)N3CC(=O)Nc4ccccc43)c(C#N)cc2c1	?	39.9	4.47µM*	-14.7%	7.7%	-3.5%
C#CCCCO/N=C1\C[C@@H](O)[C@@H](O)[C@@H]2[C@@H]3C(=O)N(Cc4ccccc4)C(=O)[C@@H]3CC[C@H]12	11.0%[14.2 µM]	.	.	.	.	.
COc1cccc(/C=N/n2c(SC)nnc2-c2ccccc2)c1O	?	-14.0	?	-23.4%	-4.4%	?
Cc1cc(C(=O)Nc2cccc(-c3nc(CNC(=O)c4ccc[n+]([O-])c4)c(C)o3)c2)c(C)o1	.	.	.	3.8%	.	.
CCCCCCC[N+](CC)(CC)CCCCc1ccc(Cl)cc1	.	-100.5*	?	17.8µM*	.	.
Cc1ccc(C2c3[nH]c4ccccc4c3CCN2C(=O)c2ccccc2Br)cc1 (stereo unspecified)	.	-77.7*	.	-16.9%	.	?
C=CCNC(=O)c1ccc(N(Cc2ccc(Cl)cc2)S(C)(=O)=O)cc1	.	-20.3	4.8%	-8.6%	-0.3%	.
O=C(OCc1ccccc1)N1CCC2CC1c1cc(N3CCOCC3)ccc12 (stereo unspecified)	.	14.5	0.316µM*	3.2%	.	.
Cc1cc(N2CCN(C)CC2)nc2ccc(NC(=O)Nc3ccc(Cl)cc3)cc12	.	10.9	.	2.2%	.	8.3%[46.1 µM]
CCOC(=O)c1ccc(N2C(=O)c3n[nH]c(-c4cccs4)c3C2c2cccc(F)c2)cc1 (stereo unspecified)	?	5.0	.	?	.	?
CCC(C(=O)Nc1cc(OC)cc(OC)c1)n1nc(-c2ccc(C)c(C)c2)ccc1=O (stereo unspecified)	?	10.4	.	-20.7%	.	-16.8%[46.1 µM]
Cc1ccc(C)c(NC(=O)Cn2cc(C(=O)c3ccco3)c3ccccc32)c1	-22.3%[46.1 µM]	-33.8	.	-25.2%	.	-29.7%[46.1 µM]
Cc1ccccc1-c1nn(-c2ccc(F)cc2F)cc1CNC1CC1	-6.0%[46.1 µM]	4.0	20.4%	-17.5%	-0.6%	17.2%
CCOc1ccccc1NC(=O)C(OC(=O)c1ccc(N(C)C)cc1)c1ccccc1 (stereo unspecified)	?	-32.1	11.2µM*	-16.1%	9.6%	?
COc1ccc(C2C(C(=O)Nc3cccnc3)=C(C)Nc3nc(-c4ccccc4)nn32)cc1OC (stereo unspecified)	?	13.1	.	-19.8%	.	22.4%[46.1 µM]
CCC1(CC)NC(=S)NC1=S	17.6%	13.4	14.8%	3.5%	.	-4.7%
COC(=O)c1cc(=O)nc(NN=C2c3ccccc3-c3ccccc32)s1	.	-65.6*	.	-20.2%	.	.
COC(=O)c1ccccc1NC(=O)C1CCCN(c2nnc(C)c3c(C)n(-c4ccccc4)nc23)C1 (stereo unspecified)	.	-12.4	.	-11.6%	.	1.7%[46.1 µM]
O=C(c1ccc2c(c1)N(Cc1cccc(Cl)c1)C(=O)c1ccccc1S2(=O)=O)N1CCN(Cc2ccccc2)CC1	.	-67.2*	.	-12.9%	.	?
Oc1cc2c(cc1O)[C@H]1c3ccccc3CN[C@H]1CC2	15.8µM*	.	.	-4.4%	.	.
CC1=CC(C)(C)Nc2ccc(OC(=O)CN3C(=O)CCC3=O)cc21	?	-94.1*	11.2µM*	.	1.2%	?
CC1=CC[C@@H](C)O[C@@]2(C1)C(=O)Nc1cccc(Br)c12	-15.4%[14.2 µM]	.	.	.	.	?
Cc1noc(C)c1NC(=O)N(C)C[C@@H]1OCc2ccccc2-c2c(n(C)c3ccccc23)C(=O)N([C@H](C)CO)C[C@H]1C	.	79.9	.	-22.2%	.	.
